The values below come from PubChem BioAssay (NCATS).

Each structure is given as a SMILES string. Inconclusive results are not listed. A call without a number means that no potency is given here. The source made the active and inactive calls. The call rests on the fitted dose curve; in most records, active means well fitted cell-killing curve with a large enough effect; inconclusive means small, poorly fitted or top-dose-only effect, or effect the other way; inactive means no such curve, though single readings can be large or run the other way.
Potency means the concentration at half of the fitted maximal effect.

A short description of the assay: Quantitative High-Throughput drug screen in 47 multiple myeloma cell lines against the NCATS MIPE library collection: Karpas417_ECACC cell viability assay (AID 1918961). To be noted: Karpas417 myeloma viability, CellTiter-Glo ATP luminescence, 48 h; viability (% of DMSO): at 45.8 µM (top of the series). The text has this: PI: Beverly A. Mock Ph.D.
Laboratory of Cancer Biology and Genetics,
Center for Cancer Research, National Cancer Institute,
National Institute of Health, Bethesda, Maryland
Drug resistance and disease progression are common in multiple myeloma (MM) patients, underscoring the need for new therapeutic combinations. […] We hypothesized that effective combinations would reduce MYC expression and enhance p16 activity. […] These preclinical data identify potentially useful drug combinations for evaluation in drug-resistant MM and reveal potential mechanisms of combined drug sensitivity.
Described herein is the primary MIPE qHTS used to cherrypick compounds. Validated compounds were then further tested for potential synergistic activiy.
[1] Peat TJ, Gaikwad SM, Dubois W, Gyabaah-Kessie N, Zhang S, Gorjifard S, Phyo Z, Andres M, Hughitt VK, Simpson RM, Miller MA, Girvin AT, Taylor A, Williams D, D'Antonio N, Zhang Y, Rajagopalan A, Flietner E, Wilson K, Zhang X, Shinn P, Klumpp-Thomas C, McKnight C, Itkin Z, Chen L, Kazandijian D, Zhang J, Michalowski AM, Simmons JK, Keats J, Thomas CJ, Mock BA. Drug combinations identified by high-throughput screening promote cell cycle transition and upregulate Smad pathways in myeloma. Cancer Lett. 2023 Aug 1;568:216284. doi: 10.1016/j.canlet.2023.216284. Epub 2023 Jun 24. PMID: 37356470; PMCID: PMC10408729.
SEQUENCE No. (e.g., 1, 2, 3, etc.); […] (e.g., Cells, Incubation, Reagent, etc.); VALUE and DESCRIPTION.
1; Cells; 5 uL; white, solid bottom 1536-well Greiner assay plate.
2; Compounds; 23 nL; Kalypsis pin tool (Wako USA) equipped with a 1536-well pin head to transfer to the assay plates.
3; Incubation; 48 hours; 37C incubation.
4; Reagent;5uL; CellTiter Glo (Promega).
5; Detector; 425V; Luminescence; Viewlux PerkinElmer.
NOTES (numbers refer to Sequence numbers above)
1. The cell-based screening methods employed in this study were like those previously published. Briefly, the corresponding myeloma cell lines were screened in 1,536-well plates with 500 cells, 5-uL per well for inhibition of cell viability (assessed by measuring ATP levels with CellTiterGlo).
2. NCATS MIPE 4.0 library of approved and investigational drugs were added using the Kalypsis pin tool. Wells treated with DMSO only for 100% viability and media only wells for 0% viability were used as controls.
3. The assay plates were covered and incubated for 48 hours in a 37C, 5% CO2 incubator with controlled humidity.
4. After 48 hours, CellTilter-GloTM luminescent substrate mix (Promega) reagent was added to the assay plate and plates we incubated for 5 min at room temperature.
5. Signal was measured as median relative luminescence units on a ViewLux (PerkinElmer) multiplate reader.
[1] Heske CM, Davis MI, Baumgart JT, Wilson K, Gormally MV, Chen L, Zhang X, Ceribelli M, Duveau DY, Guha R, Ferrer M, Arnaldez FI, Ji J, Tran HL, Zhang Y, Mendoza A, Helman LJ, Thomas CJ. Matrix Screen Identifies Synergistic Combination of PARP Inhibitors and Nicotinamide Phosphoribosyltransferase (NAMPT) Inhibitors in Ewing Sarcoma. Clin Cancer Res. 2017 Dec 1;23(23):7301-7311. doi: 10.1158/1078-0432.CCR-17-1121. Epub 2017 Sep 12. PMID: 28899971; PMCID: PMC6636827.
As to `CCn1cc(C(=O)O)c(=O)c2cc(F)c(N3CCNCC3)cc21`, the Potency entry was “inactive”.
On to `CCC(=O)O[C@]1(C(=O)SCF)[C@H](C)C[C@H]2[C@@H]3C[C@H](F)C4=CC(=O)C=C[C@]4(C)[C@@]3(F)[C@@H](O)C[C@@]21C`, for which the Potency entry was “inactive”.
As for `COc1ccc2cc3[n+](cc2c1OC)CCc1cc2c(cc1-3)OCO2`, the Potency is 9.35 µM (active).
Same read-out and setting: the same measure for `CCOC(=O)c1ccc(OC(=O)CCCCCN=C(N)N)cc1`: “inactive”.
On the same count and under the same terms, the same measure for `COc1cc2nc(N3CCCN(C)CC3)nc(NC3CCN(Cc4ccccc4)CC3)c2cc1OC`: 2.35 µM (active).
`NC(=O)c1cccnc1`: the Potency result was “inactive”.
On the same count and under the same terms, the same measure for `O=C(O)c1ccc(-n2nc(-c3ccccc3O)nc2-c2ccccc2O)cc1`: “inactive”; for `NCCCC(O)(P(=O)(O)O)P(=O)(O)O`: “inactive”; for `Nc1ccc(S(=O)(=O)Nc2ccccn2)cc1`: “inactive”.
Still for that read-out and setting: the entry for `CCC(C)(C)c1ccc(CC(C)CN2C[C@@H](C)O[C@@H](C)C2)cc1` (stereo not given in full) is “inactive”; for `COc1cc(NCc2ccc3nc(N)nc(N)c3c2C)cc(OC)c1OC` it is 4.18 µM (active); for `COc1nc(N)nc2c1ncn2[C@@H]1O[C@H](CO)[C@@H](O)[C@@H]1O` it is “inactive”.
Still for that read-out and setting: the entry for `COc1c(N2CCNC(C)C2)c(F)cc2c(=O)c(C(=O)O)cn(C3CC3)c12` (stereo not given) is “inactive”.
As for `CCOC(=O)c1ccc(C#Cc2ccc3c(c2)C(C)(C)CCS3)nc1`, the viability (% of DMSO) is 132% (active).
Take `CCN1CCCC1CNC(=O)c1cc(S(N)(=O)=O)ccc1OC` (stereo not given): the Potency entry is “inactive”.
As to `COc1cc([C@@H]2c3cc4c(cc3[C@H](O)[C@H]3COC(=O)[C@H]23)OCO4)cc(OC)c1OC`, the Potency entry is “inactive”.
Regarding `Cc1ccc(S(=O)(=O)N[C@@H](Cc2ccccc2)C(=O)CCl)cc1`, the Potency is 11.8 µM (active).
On the same count and under the same terms, the same measure for `Cc1noc(NS(=O)(=O)c2ccc(N)cc2)c1C`: “inactive”; for `COC(c1ccccc1)(c1ccccc1)[C@H](Oc1nc(C)cc(C)n1)C(=O)O`: “inactive”.
Same read-out and setting: the same measure for `CCn1cc(C(=O)O)c(=O)c2cc(F)c(N3CCN(C)CC3)cc21`: “inactive”; for `CNS(=O)(=O)CCc1ccc2[nH]cc(C3CCN(C)CC3)c2c1`: 16.6 µM (active).
For `C[C@@H]1C[C@H]2[C@@H]3CCC4=CC(=O)C=C[C@]4(C)[C@@]3(Cl)[C@@H](O)C[C@]2(C)[C@@]1(OC(=O)c1ccco1)C(=O)CCl`, the Potency was 8.33 µM (active).
Turning to `O=C(O)c1cccnc1`, the Potency result was “inactive”.
Still for that read-out and setting: the entry for `COc1cc2c(Nc3ccc(Br)cc3F)ncnc2cc1OCC1CCN(C)CC1` is “inactive”.
Same read-out and setting: the same measure for `C[C@@H](CN1CC(=O)NC(=O)C1)N1CC(=O)NC(=O)C1`: 0.0526 µM (active); for `C1CCC(C(CC2CCCCN2)C2CCCCC2)CC1` (stereo not given): 18.7 µM (active).
On the same count and under the same terms, the same measure for `Cc1onc(-c2ccccc2Cl)c1C(=O)N[C@@H]1C(=O)N2[C@@H]1SC(C)(C)[C@@H]2C(=O)O`: “inactive”.
With `COc1ncnc(NS(=O)(=O)c2ccc(N)cc2)c1OC`, the Potency result is “inactive”.
Take `CC(C)NCC(O)c1ccc(NS(C)(=O)=O)cc1` (stereo not given): the Potency entry is “inactive”.
`C#CCN[C@@H]1CCc2ccccc21`: the Potency result was “inactive”.
As to `CNS(=O)(=O)Cc1ccc2[nH]cc(CCN(C)C)c2c1`, the viability (% of DMSO) was 103% (active).
Regarding `NC(=O)c1ccc2[nH]ccc2c1`, the Potency result was “inactive”.
Still for that read-out and setting: the figure for `CC(C(=O)O)c1ccc2c(c1)CC(=O)c1ccccc1S2` (stereo not given) is 0.0209 µM (active).
On the same count and under the same terms, the same measure for `CN(C)CCc1c[nH]c2ccc(C[C@H]3COC(=O)N3)cc12`: 3.72 µM (active).
The same measure, in the same setting: the same measure for `CC(C)(Sc1cc(C(C)(C)C)c(O)c(C(C)(C)C)c1)Sc1cc(C(C)(C)C)c(O)c(C(C)(C)C)c1`: “inactive”.
As to `Nc1nc(=S)c2[nH]cnc2[nH]1`, the Potency result is “inactive”.
Still for that read-out and setting: the same measure for `CCN(CC)CCn1c(=O)c(Cc2ccc(OC)cc2)nc2ccccc21`: “inactive”.
Turning to `O=c1cc(O)c(Cl)c[nH]1`, the Potency is 1.18 µM (active).
Still for that read-out and setting: the figure for `COc1cnc(NS(=O)(=O)c2ccc(N)cc2)nc1` is 11.8 µM (active); for `CC(=O)Oc1ccccc1C(=O)Nc1ncc([N+](=O)[O-])s1` it is 13.6 µM (active).
